Screening results: PubChem BioAssay, National Center for Advancing Translational Sciences (NCATS)
Rows were chosen to be rich in hits. Some 2.4% of all compounds tested hit in one or more screens of this group.
D2 antag: D2 dopamine receptor (human) antagonism; actives 2% (n = 340,000); HEK293 TREx D2 cells, calcium flux, dopamine EC80; inhibition, % at 10 µM; P14416; AID 485344; in the data active means inhibition above about 30%; inactive means below that, where a call was filed; further: 0% is about no effect
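Tetracycline-induced HEK293 T-REx cells expressing D2 force-coupled to calcium signalling were dye-loaded, exposed to compound for 180 s, then challenged with an EC80 of dopamine; calcium flux was followed kinetically for a further 180 s.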
D2 ag-1: activates the human D2 dopamine receptor | P14416 | HEK293 T-REx D2 cells, calcium flux agonist mode | activation, % at 2 µM | actives 0.53% (n = 340,000) | AID 485358;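 active means activation over 3 SD above normal in the single-dose calcium agonist read, cut at about 30% in these data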; further: 0% is about no effect
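HEK293 Trex D2 cells, tetracycline-induced, o/n 30 C 5% CO2; no-wash Ca dye, RT 30–90 min; 10-cycle baseline, 23 nl cpd added, kinetic Ca read 180 s; agonist hits = positive Ca response.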
D2 ag-2: activates the human D2 dopamine receptor | P14416 | actives 0.084% (n = 360,000) | DiscoveRx PathHunter D2 beta-arrestin, luminescence, 90 min; 100% = 57 uM dopamine signal | activation, % (concentration not given with the values) | AID 624465; in the data active means activation above about 40%; inconclusive means between about 15% and that limit
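Agonist mode: compounds alone added to overnight-plated D2 PathHunter cells for 90 min at 37 C, with 57 uM final dopamine (EC100) defining full response. Beta-arrestin recruitment detected by chemiluminescent reagent, read after 1 h at ambient temperature.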
D2 PAM-1: positive allosteric modulators of human D2 dopamine receptor; potentiation, % (no concentration beside the values); P14416; DiscoveRx D2 beta-arrestin cells, luminescence, 90 min; 100% = 57 uM dopamine signal; actives 0.23% (n = 360,000); in the data active means potentiation above about 50%; inconclusive means mostly about 30% to 49%
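PathHunter D2 cells, attached overnight at 37 deg C, received compound in DMSO plus dopamine at EC20 (50 nM final) for 90 min at 37 deg C. Beta-arrestin recruitment was read as luminescence after 1 h with detection reagent at ambient temperature.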
D2 PAM-2: D2 dopamine receptor (human) potentiation | P14416 | HEK293 T-REx D2, calcium flux, EC20 dopamine potentiation | potentiation, % at 10 µM | actives 0.34% (n = 340,000);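 active means potentiation over 3 SD above the plate norm, cut at about 30% in these data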; further: 0% is about no effect
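Calcium flux readout, no-wash dye, 1 read/s. Inducible HEK293 Trex D2 line, overnight 30 C. Compound alone 180 s (agonist flags), then EC20 dopamine, another 180 s to score potentiation.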
D3 arrestin ag: confirmation of human D3 dopamine receptor agonists, beta-arrestin. shares compounds with D2 ag-1. DiscoveRx D3 beta-arrestin cells, luminescence, 90 min. Potency, µM (top dose mostly 76.9 µM), for inactives: at the top dose activation, actives largely listed as activators. actives 4% (n = 2,300);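 further: potency means the concentration at half of the fitted maximal effect; 100% = dopamine control response; nearly all actives have a fitted effect of over 70% in size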
Target sequence (P35462 whole entry, looked up): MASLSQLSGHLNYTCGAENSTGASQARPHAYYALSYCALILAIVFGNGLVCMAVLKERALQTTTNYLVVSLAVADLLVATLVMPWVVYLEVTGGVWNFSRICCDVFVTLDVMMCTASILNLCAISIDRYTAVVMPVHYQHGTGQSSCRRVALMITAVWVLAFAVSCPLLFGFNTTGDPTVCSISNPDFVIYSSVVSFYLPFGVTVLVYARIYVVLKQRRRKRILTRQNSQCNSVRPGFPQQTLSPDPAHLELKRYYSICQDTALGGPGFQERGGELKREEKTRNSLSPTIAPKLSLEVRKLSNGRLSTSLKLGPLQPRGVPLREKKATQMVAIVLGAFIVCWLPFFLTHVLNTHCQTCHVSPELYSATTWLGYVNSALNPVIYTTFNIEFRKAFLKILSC
D2 ag-3: counter-screen for D3 agonists: human D2 dopamine receptor agonism; shares compounds with D2 ag-1; DiscoveRx PathHunter D2 beta-arrestin, luminescence, 90 min; response scale: percent relative to full dopamine signal; Potency, µM (series often up to 76.9 µM), for inactives: at the top dose activation, most hits filed as activators; actives 5.9% (n = 2,300); further: potency means the concentration at half of the fitted maximal effect; % of control where 0% means no effect; nearly all actives have a fitted effect of over 70% in size
An asterisk follows results filed as active; ? = inconclusive; . = no result shown. Unless noted, the call rests on the fitted dose curve; in most records, active means well fitted activation curve with a large enough effect; inconclusive means small, poorly fitted or top-dose-only effect; inactive means flat fitted curve, though single readings scatter.

SMILES	D2 antag	D2 ag-1	D2 ag-2	D2 PAM-1	D2 PAM-2	D3 arrestin ag	D2 ag-3
COC(=O)c1[nH]c2cc(C)ccc2c1NC(=O)CN1CCN(C(=O)c2ccco2)CC1	.	.	11	-15	.	-6%	19%
Cc1ccc(Cl)cc1-n1c(=O)c2sc3ccccc3c2n(CC(=O)NC2CCCC2)c1=O	.	0	.	.	0	.	.
CCN(C(=O)COC(=O)CCCOc1ccccc1)c1c(N)n(Cc2ccccc2)c(=O)[nH]c1=O	-28	0	0	-1	-26	-3%	-6%
COc1cc(NC(=O)C(Cc2ccccc2)NS(=O)(=O)c2cccs2)cc(OC)c1 (stereo not given)	.	0	.	.	8	.	.
C/C(=N\NC(=S)Nc1cccc(C)c1)c1ccco1	67*	70*	6	-10	-7	-1%	-5%
CCCN(CCC)CCCNC(=O)CC1Nc2ccccc2NC1=O (stereo not given)	24	51*	1	2	-7	-5%	-1%
NS(=O)(=O)c1ccc(-c2ccc(/C=N/Nc3ccc(C(=O)O)cc3)o2)cc1	8	4	?	16	-1	11%	15%
CC(C)(CO)NS(=O)(=O)c1ccc2c(c1)C(=O)c1cc(S(=O)(=O)NC(C)(C)CO)ccc1-2	-8	3	-1	0	-5	.	.
COc1ccccc1CN(Cc1ccco1)c1cnc(S(C)(=O)=O)nc1C(=O)Nc1ccccc1Cl	.	2	.	.	-17	.	.
Cc1ccc(NC(=O)OCCN2CCN(Cc3ccccc3)CCC2=O)cc1	43*	50*	0	-5	-12	8%	?
CCN1CCc2c(sc(NC(=S)NC(=O)c3ccc(Cl)cc3)c2C(N)=O)C1	-12	44*	-10	-19	-12	-4%	-10%
CCOc1cc(C(=O)Nc2cc3c(cc2N2CCCC2)n(C)c(=O)c(=O)n3C)cc(OCC)c1OCC	.	0	.	.	2	.	.
O=C(/C=C/c1ccccc1[N+](=O)[O-])NNC(=O)c1ccncc1	0	1	-3	-5	1	-16%	-11%
CCNC(=S)NC1CC2CCCC(C1)N2Cc1ccco1 (stereo not given)	6	0	2	-25	-19	.	.
COc1cc2[nH]c(=S)nc(NCC3CCCO3)c2cc1OC (stereo not given)	32*	0	-1	-7	4	1%	-6%
O=C(CCNS(=O)(=O)c1ccc2c(c1)CCN2C(=O)C1CC1)N1CCN(c2cccc(C(F)(F)F)c2)CC1	.	0	.	.	0	.	.
Cc1ccc(C)c(N2CCN(C(c3ccc(F)cc3)c3nnc(-c4ccccc4)o3)CC2)c1 (stereo not given)	.	1	.	.	22	.	.
COc1ccccc1OCC(=O)NCCS(=O)(=O)N1CCN(c2ccccc2)CC1	62*	44*	?	15	-14	?	?
C/C(=N\NC(=O)c1nnn(-c2nonc2N)c1-c1ccc2c(c1)OCO2)c1ccc(C)cc1	14	16	-1	-4	8	-4%	-1%
COc1ccc(Nc2nc(N)nc(CN3CCN(c4ccccn4)CC3)n2)cc1	73*	76*	?	4	-29	3%	?
CCCn1c2ccccc2c2nnc(SCC(=O)OC)nc21	-24	0	-3	-2	14	.	.
COC(CNC(=O)c1cccc2c1C(=O)N(Cc1cccnc1)C2)OC	-4	-2	-5	-24	0	.	.
CCOC(=O)/C=C/[C@H]1CC(c2ccccc2)(c2ccccc2)CO1	-3	-1	-1	2	4	-3%	-1%
COc1ccccc1N1CCN(CC(=O)Nc2ccc(C)c(F)c2)CC1	-8	-1	-4	-37	0	.	.
Cc1nc2sc(C(c3ccccc3)N3CCN(C(=O)c4ccco4)CC3)c(O)n2n1 (stereo not given)	10	62*	-1	-12	-28	-3%	-4%
SMILES	D2 antag	D2 ag-1	D2 ag-2	D2 PAM-1	D2 PAM-2	D3 arrestin ag	D2 ag-3
COC(=O)c1ccccc1NC(=O)Cn1c(=O)n(CCCC(=O)NCc2ccccc2OC)c(=O)c2ccccc21	.	.	.	.	8	.	.
O=C(NCCOC(=O)c1ccc(C(=O)OCCNC(=O)c2cccnc2)s1)c1cccnc1	29	69*	-5	-2	-28	-8%	-4%
CC(Sc1nc(=O)cc(N)n1CCc1ccccc1)C(=O)Nc1ccc(Cl)cc1 (stereo not given)	.	4	.	.	6	.	.
CC(C(=O)Nc1ccc(N2CCOCC2)cc1)N1C(=O)c2ccccc2C1=O (stereo not given)	-3	1	0	-7	-5	.	.
N#Cc1ccccc1OCC(=O)OCCCOC(=O)COc1ccccc1C#N	15	62*	-1	-4	-19	1%	-2%
CCCOc1ccc(C(=O)NNC(=S)NC(C)=O)cc1	.	.	-6	-24	5	.	.
O=[N+]([O-])c1cc(Br)c2nsnc2c1N1CCOCC1	23	26	0	-4	4	-2%	1%
Cc1c(NC(=O)Nc2ccccc2C(F)(F)F)sc2nc3n(c(=O)c12)CCC(C)CC3 (stereo not given)	.	0	.	.	-1	.	.
CCSC1=N/C(=C\c2ccc3c(c2)OCO3)C(=O)S1	30*	1	1	6	-5	7%	-1%
O=C(Nc1ccccc1C(=O)Nc1ccccc1)c1cccs1	-18	-2	2	-2	.	.	.
Brc1ccc(CN2CCN(c3ccccn3)CC2)s1	69*	70*	70*	?	-12	?	3.5µM*
O=[N+]([O-])c1cccc(CN2CCC(Cc3ccccc3)CC2)c1	21	0	-1	-34	-11	.	.
OCCC1CN(C2CCN(c3ccccc3F)CC2)CCN1Cc1ccccc1 (stereo not given)	-1	2	-4	-16	-23	-30%	-5%
Cc1ccc2nc3c(c(Nc4ccc(C)c(C)c4)c2c1)CCC3	.	.	.	.	9	.	.
CC(C)(CO)NS(=O)(=O)c1ccc2c(c1)Cc1cc(S(=O)(=O)NC(C)(C)CO)ccc1-2	22	-2	6	-4	-3	13%	3%
COc1ccc(OCc2cc(C(=O)NC3Cc4ccccc4C3)no2)c(Cl)c1	.	.	-1	5	3	2%	0%
Nc1nc(CN2CCN(c3ccccc3)CC2)nc(N2CCCc3ccccc32)n1	.	.	?	54*	.	35µM*	?
O=[N+]([O-])c1ccc(O)c(-c2cc(C(F)(F)F)nc(-c3ccccc3)n2)c1	21	14	0	7	-5	?	2%
CCOC(=O)c1ccc(NC(=O)CN2CCN(C(=O)c3ccco3)CC2)cc1	67*	80*	?	21	-6	22µM*	?
NC(=O)c1ccc(NC(=O)CSc2nnc(C3CC3)n2C2CC2)cc1	.	.	3	2	.	.	.
CCOC(=O)/C=C/C(=O)OCc1csc(CC(=O)Nc2ccccc2C)n1	-2	1	-7	8	-2	.	.
